Screening results from PubChem.
STK33 inh: blocks human STK33 kinase activity | Q9BYT3 | ADP-Glo luminescence, MBP substrate | inhibition, % at 12.5 µM | hit rate 0.44% among 27,000 | AID 2322; in the data active = inhibition above about 20%; inconclusive = no clear call, values can overlap the other calls
ID4 SMM: binds human ID4 protein on microarray. small molecule microarray, Flag-ID4 binding, fluorescence F/B. hit rate 1.2% among 31,000. AID 624137. P47928. calls only; call rule not given here;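 also: a binder raises fluorescence above local background on the spot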
Target sequence (P47928 whole entry, looked up): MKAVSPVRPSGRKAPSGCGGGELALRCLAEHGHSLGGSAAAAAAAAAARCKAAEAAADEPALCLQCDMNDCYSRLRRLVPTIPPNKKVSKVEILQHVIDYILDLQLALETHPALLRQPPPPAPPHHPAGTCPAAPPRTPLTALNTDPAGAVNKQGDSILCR
p53 PUMA act: re-activators of the mutant p53 pathway; hit rate 1.5% among 28,000; activation, % at 9.98 µM; SW480 PUMA-promoter luciferase, p53 mutant reactivation; in the data active = activation above about 52%; inconclusive = no clear call, values can overlap the other calls
A number is an active result; - = inactive; ? = inconclusive; . = no result shown; + = active, no number. In the library only some 2% were active in any assay of this set; here they are far more common.

SMILES | STK33 inh | ID4 SMM | p53 PUMA act
Cn1c(NCc2ccco2)nc2c1c(=O)n(Cc1ccc(Cl)cc1)c(=O)n2C | - | - | -
C[C@H]1CN([C@@H](C)CO)C(=O)c2cc(C3=CCCCC3)cnc2O[C@H]1CN(C)S(=O)(=O)c1cn(C)cn1 | . | + | -
CNC(=S)NCc1sc2ccccc2c1C | . | - | -
O=C(CSc1nnc(-c2ccc(Cl)cc2)n1-c1ccccc1)Nc1ccccc1C(F)(F)F | - | - | -
O=C(CSc1nc2ccc(NC(=O)c3ccccc3)cc2s1)Nc1cccc([N+](=O)[O-])c1 | - | - | 59
O=C(COc1ccccc1[N+](=O)[O-])Nc1ccc2oc(-c3ccc(F)cc3Cl)nc2c1 | - | - | 51
Cc1ccccc1C(=O)Nc1ccc2nc(SCC(=O)Nc3ccc([N+](=O)[O-])cc3)sc2c1 | - | - | -
CNC[C@H]1Oc2ncc(C3=CCCCC3)cc2C(=O)N([C@@H](C)CO)C[C@H]1C | . | + | -
COCc1nc2ccccc2n1CCOc1ccc(Cl)cc1 | - | - | -
Cn1cnnc1SCC(=O)c1ccc2c(c1)OCCO2 | - | - | -
O=C(CCN1C(=O)c2ccccc2C1=O)Nc1ccc(-c2nc3ccccc3[nH]2)cc1 | - | - | -
Cc1ccc(-c2nnc3c4ccccc4c(C)nn23)cc1S(=O)(=O)N(C)CCO | - | - | 56
COc1cc([N+](=O)[O-])ccc1NC(=O)CN(C)S(=O)(=O)c1ccccc1 | - | - | -
CCc1ccc(NC(=O)CSc2nc3ccccc3[nH]2)cc1 | - | - | -
COc1ccccc1NC(=O)CSc1ccccn1 | - | - | -
COc1ccc(N2C(=O)CC(SCC(=O)Nc3ccc(F)cc3)C2=O)cc1 (configuration not stated) | - | - | -
Oc1ccccc1C1=Nc2ccccc2N=C(c2ccc(Cl)cc2)C1 | . | - | -
CCC(C)C(Nc1ncnc2c1oc1ccccc12)C(=O)O (configuration not stated) | - | - | -
OCC1(CO)COC(COc2ccccc2)=N1 | . | + | -
NCCNc1ccc([N+](=O)[O-])c(Sc2nc3ccccc3[nH]2)c1 | - | - | -
Cc1ccc(O)c(NC(=O)c2nc3ncccn3n2)c1 | - | - | 57.5
C/C=C/[C@H](CC(=O)N1Cc2ccccc2C[C@H]1CO)[Si](C)(C)c1ccc(OC)cc1 | - | - | .
Cc1nnc(SCC(=O)c2ccc3c(c2)OCCO3)s1 | - | - | 89
CCCc1ccc(-c2cc(C(=O)NCc3ccccn3)c3ccccc3n2)cc1 | - | - | -
CCOC(=O)c1ccc(COC(=O)c2cc3ccccc3cc2O)o1 | - | - | -
SMILES | STK33 inh | ID4 SMM | p53 PUMA act
Cc1ccc2cc(S(=O)(=O)NCCC(=O)O)ccc2c1 | - | + | -
O=C(NCc1nc2ccccc2[nH]1)C1=C[C@H](c2ccccc2)C[C@H](OCCCCO)O1 | . | - | .
CC(C)(C)NC(=O)[C@H]1C[C@H]2CCCC[C@H]2CN1C(=O)C12CC3CC(CC(C3)C1)C2 | - | . | .
C[C@H]1CN([C@@H](C)CO)C(=O)CCCn2cc(nn2)CO[C@@H]1CN(C)CC1CCCCC1 | - | + | .
CC1CCC2(C)C(C(=O)O)=CCCC2C1(C)CCC1=CC(=O)OC1O (configuration not stated) | - | . | -
Cc1nc(NCC2CCCO2)c2c(C)c(C)sc2n1 (configuration not stated) | - | - | -
O=C(CCc1nc(-c2ccccc2F)no1)Nc1ccccc1[N+](=O)[O-] | - | - | -
CC1OC(OC2C(O)C(CO)OC(O[C@H]3CC[C@@]4(C)C(CC[C@]5(C)C4CC=C4C6CC(C)(C)CC[C@]6(C(=O)OC6OCC(OC7OCC(O)C(O)C7O)C(O)C6O)CC[C@]45C)C3(C)C)C2O)C(O)C(OC2OCC(O)(CO)C2O)C1O (some centres not stated) | - | - | .
COc1ccc(-n2c(SCC(=O)Nc3cc(NC(C)=O)ccc3OC)nc3ccccc3c2=O)cc1 | - | - | -
COC(=O)Nc1sc2c(c1C(=O)NCc1ccco1)CCCC2 | - | + | -
O=C1c2c(O)ccc(O)c2C(=O)c2c(NCCNCCO)ccc(NCCNCCO)c21 | 58 | - | .
Cc1cc(OCC(=O)Nc2ccc(CC#N)cc2)ccc1[N+](=O)[O-] | - | - | -
S=C(NC1CCCCC1)Sc1ccc(Cl)cc1 | - | . | .
Cc1cc(OCC(=O)Nc2ccccc2[N+](=O)[O-])ccc1Cl | - | - | 86
O=C(Nc1ccc(S(=O)(=O)Nc2ccccn2)cc1)c1cccnc1 | - | - | -
Cc1ccc(NC(=O)c2ccc(OC(=O)CCN3C(=O)c4ccccc4C3=O)cc2)cc1 | - | - | 102
Cc1cc(Cl)cc(Cl)c1OCC(=O)Nc1ccccc1[N+](=O)[O-] | - | - | -
CCN(CC(=O)Nc1cccc([N+](=O)[O-])c1C)S(=O)(=O)c1ccc(Br)cc1 | - | - | -
COc1ccc(C#Cc2ccc3c(c2)[C@]2(C(=O)N3)[C@H](C(=O)N3CCN(c4ncccn4)CC3)[C@H]3C(=O)O[C@H](c4ccccc4)[C@H](c4ccccc4)N3[C@@H]2c2ccccc2OCCO)cc1 | - | . | .
Cc1nc(SCC(=O)Nc2ccc([N+](=O)[O-])cc2)[nH]c(=O)c1C | - | - | -
COc1ccccc1OCC(=O)Nc1ccc(C)cc1[N+](=O)[O-] | - | - | 119
Cc1ccc2nsnc2c1S(=O)(=O)N1CCN(CCc2ccccc2)CC1 | - | - | -
COc1cccc2cc(C(=O)NCc3ccccn3)c(=O)oc12 | - | - | 84
Cc1cccc(C)c1NC(=O)CSc1nc2c(cc1C#N)CCC2 | - | - | -
Cc1ccccc1C(=O)Nc1ccc2nc(SCC(=O)Nc3ccccc3)sc2c1 | - | - | -
SMILES | STK33 inh | ID4 SMM | p53 PUMA act
Cc1cc(C)cc(N(CC(=O)Nc2ccc(C(N)=O)cc2)S(C)(=O)=O)c1 | - | - | -
COc1ccc(NC(=O)COc2ccccc2[N+](=O)[O-])cc1Cl | - | - | 135
CC(=O)Nc1ccc(OCC(=O)Nc2ccc3c(c2)oc2ccccc23)cc1 | - | - | -
CSc1cccc(NC(=O)CN(C)S(=O)(=O)c2c(C)cc(C)cc2C)c1 | - | - | -
O=C(COc1cccc2ccccc12)Nc1cc([N+](=O)[O-])ccc1O | - | - | 67
N#C/C(=C/c1ccc(O)c(O)c1)C(=O)OC/C=C/c1ccccc1 | - | - | -
CSc1ccc(C2C(C(=O)c3sc(C)nc3C)C(=O)C(=O)N2Cc2cccnc2)cc1 (configuration not stated) | - | + | -
COc1ccccc1CNC(=O)c1cc2ccccc2oc1=O | - | - | 88
NC(=S)Cc1c(Cl)sc2ccc(Cl)cc12 | . | - | -
Cc1cccnc1NC(=S)NC(=O)c1cncc(Br)c1 | - | - | 108
CNC[C@H]1Oc2ccc(NS(=O)(=O)c3ccccc3)cc2CC(=O)N([C@@H](C)CO)C[C@@H]1C | - | - | -
NC(=O)CN1CCN(CCN2C(=O)c3cccc4cccc(c34)C2=O)CC1 | - | + | 75
CCCCc1c(-c2ccc(O)cc2)[nH]c2nccnc12 | 57.1 | - | .
O=[N+]([O-])c1cc(C(F)(F)F)ccc1N(CCO)CCO | - | - | -
N#Cc1c(NC(=S)NC(=O)c2cncc(Br)c2)sc2c1CCCC2 | - | - | -
CC(=O)OC1CC2(C)C(CCC3C4(C)CCC(=O)C(C)C4C(O)C(=O)C32C)/C1=C(\CCC=C(C)C)C(=O)O (configuration not stated) | - | - | -
COc1c(Cl)cc(C(=O)Nc2sc3c(c2C(=O)NCc2cccnc2)CCCC3)cc1Cl | - | - | -
Cc1ccc(Nc2nc(Oc3ccc(=O)[nH]n3)nc(N3CCOCC3)n2)cc1 | - | + | -
